The supplement of paper PMC6411743
± gives the standard deviation of the averaged measurements. About 5,400 targets were measured; listed, in parts, are those with the largest changes and a random draw of the rest.

Compound: Nc1nc2c(ncn2[C@@H]2O[C@H](COP(=O)(O)OP(=O)(O)OP(=O)(O)O)[C@@H](O)[C@H]2O)c(=O)[nH]1 [guanosine triphosphate]
Assay: NP40-soluble protein abundance relative to vehicle (solubility fold change) (ratio); higher = more soluble protein in presence of GTP
Procedure, shortened: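 Jurkat crude lysate (Dounce-homogenised) was treated with eight concentrations from 0.1 to 10 mM for 10 min at room temperature, then 3 min at 37 °C. It was solubilised with 0.8% NP40 and benzonase (60 min, 4 °C) and ultracentrifuged, and the supernatant was TMT-labelled for LC-MS/MS. Intensities were vsn-normalised, and the value is the fold change against the NP40-processed vehicle per replicate, from three independent experiments.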

Sequence of UniProt Q8TEU7 (Q8TEU7 whole entry, looked up, other chains not shown): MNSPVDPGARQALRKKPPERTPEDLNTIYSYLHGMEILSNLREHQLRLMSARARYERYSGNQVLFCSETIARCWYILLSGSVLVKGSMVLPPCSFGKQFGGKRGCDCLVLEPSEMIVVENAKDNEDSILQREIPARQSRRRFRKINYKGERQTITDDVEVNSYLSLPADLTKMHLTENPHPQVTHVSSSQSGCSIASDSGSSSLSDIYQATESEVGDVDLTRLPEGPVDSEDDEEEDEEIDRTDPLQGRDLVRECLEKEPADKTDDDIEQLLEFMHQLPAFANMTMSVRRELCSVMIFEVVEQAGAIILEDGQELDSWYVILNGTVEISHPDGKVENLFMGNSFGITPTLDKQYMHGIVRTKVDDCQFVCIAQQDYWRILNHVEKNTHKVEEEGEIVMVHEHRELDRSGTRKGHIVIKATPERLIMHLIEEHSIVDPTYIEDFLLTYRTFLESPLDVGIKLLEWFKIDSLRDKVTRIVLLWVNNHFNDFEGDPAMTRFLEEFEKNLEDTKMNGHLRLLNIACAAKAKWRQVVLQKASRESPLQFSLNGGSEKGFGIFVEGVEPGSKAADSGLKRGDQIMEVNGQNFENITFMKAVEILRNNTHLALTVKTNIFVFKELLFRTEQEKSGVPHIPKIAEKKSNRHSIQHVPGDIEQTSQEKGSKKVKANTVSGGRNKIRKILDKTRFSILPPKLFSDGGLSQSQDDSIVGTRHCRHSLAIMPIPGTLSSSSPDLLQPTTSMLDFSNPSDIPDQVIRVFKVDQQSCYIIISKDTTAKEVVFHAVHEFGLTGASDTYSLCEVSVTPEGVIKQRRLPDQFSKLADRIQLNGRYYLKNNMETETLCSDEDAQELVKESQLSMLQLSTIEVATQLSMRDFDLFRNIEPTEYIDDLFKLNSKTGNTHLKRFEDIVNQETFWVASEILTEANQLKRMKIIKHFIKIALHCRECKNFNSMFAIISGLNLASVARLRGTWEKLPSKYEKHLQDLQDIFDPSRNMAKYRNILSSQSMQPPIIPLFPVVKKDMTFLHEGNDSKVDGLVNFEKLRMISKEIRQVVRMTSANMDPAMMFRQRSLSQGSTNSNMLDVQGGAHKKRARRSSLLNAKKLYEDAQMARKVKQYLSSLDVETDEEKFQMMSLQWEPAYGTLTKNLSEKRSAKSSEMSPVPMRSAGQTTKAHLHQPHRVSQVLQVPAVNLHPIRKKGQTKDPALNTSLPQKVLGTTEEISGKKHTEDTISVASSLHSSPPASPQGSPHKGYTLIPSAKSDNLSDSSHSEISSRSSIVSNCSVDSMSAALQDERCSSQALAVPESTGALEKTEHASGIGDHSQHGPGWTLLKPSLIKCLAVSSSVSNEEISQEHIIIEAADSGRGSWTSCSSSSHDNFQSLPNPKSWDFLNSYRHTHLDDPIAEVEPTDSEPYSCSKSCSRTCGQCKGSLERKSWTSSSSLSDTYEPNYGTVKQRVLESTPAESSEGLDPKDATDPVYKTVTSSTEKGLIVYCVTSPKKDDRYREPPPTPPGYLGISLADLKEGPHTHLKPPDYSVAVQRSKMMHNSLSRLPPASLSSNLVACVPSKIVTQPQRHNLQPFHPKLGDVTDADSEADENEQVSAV
Sequence of UniProt A5PLN9 (A5PLN9 whole entry): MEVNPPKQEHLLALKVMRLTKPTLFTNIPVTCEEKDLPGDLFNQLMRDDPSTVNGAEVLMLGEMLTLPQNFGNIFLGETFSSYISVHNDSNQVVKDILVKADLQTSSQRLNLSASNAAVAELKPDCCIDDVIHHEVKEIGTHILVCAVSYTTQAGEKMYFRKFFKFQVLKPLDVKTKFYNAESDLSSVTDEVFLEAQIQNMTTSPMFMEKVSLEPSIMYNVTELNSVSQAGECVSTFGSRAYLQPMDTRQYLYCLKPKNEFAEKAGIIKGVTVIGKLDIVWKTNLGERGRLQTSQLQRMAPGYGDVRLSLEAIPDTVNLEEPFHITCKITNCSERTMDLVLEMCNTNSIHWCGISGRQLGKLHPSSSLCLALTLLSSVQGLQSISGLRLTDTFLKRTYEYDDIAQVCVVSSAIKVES
Sequence of UniProt Q15629 (Q15629 whole entry, one chain of several): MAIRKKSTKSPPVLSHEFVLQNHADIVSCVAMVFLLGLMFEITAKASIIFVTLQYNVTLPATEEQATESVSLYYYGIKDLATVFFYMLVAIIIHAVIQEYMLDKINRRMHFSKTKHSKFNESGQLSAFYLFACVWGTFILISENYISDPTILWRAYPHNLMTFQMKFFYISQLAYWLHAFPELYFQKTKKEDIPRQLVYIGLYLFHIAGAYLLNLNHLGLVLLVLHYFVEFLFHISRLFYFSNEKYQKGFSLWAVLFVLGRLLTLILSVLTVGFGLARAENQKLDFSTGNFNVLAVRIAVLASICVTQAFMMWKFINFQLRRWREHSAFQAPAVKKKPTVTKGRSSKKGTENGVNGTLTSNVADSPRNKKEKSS
Sequence of UniProt A2RUS2 (A2RUS2 whole entry, one chain of several): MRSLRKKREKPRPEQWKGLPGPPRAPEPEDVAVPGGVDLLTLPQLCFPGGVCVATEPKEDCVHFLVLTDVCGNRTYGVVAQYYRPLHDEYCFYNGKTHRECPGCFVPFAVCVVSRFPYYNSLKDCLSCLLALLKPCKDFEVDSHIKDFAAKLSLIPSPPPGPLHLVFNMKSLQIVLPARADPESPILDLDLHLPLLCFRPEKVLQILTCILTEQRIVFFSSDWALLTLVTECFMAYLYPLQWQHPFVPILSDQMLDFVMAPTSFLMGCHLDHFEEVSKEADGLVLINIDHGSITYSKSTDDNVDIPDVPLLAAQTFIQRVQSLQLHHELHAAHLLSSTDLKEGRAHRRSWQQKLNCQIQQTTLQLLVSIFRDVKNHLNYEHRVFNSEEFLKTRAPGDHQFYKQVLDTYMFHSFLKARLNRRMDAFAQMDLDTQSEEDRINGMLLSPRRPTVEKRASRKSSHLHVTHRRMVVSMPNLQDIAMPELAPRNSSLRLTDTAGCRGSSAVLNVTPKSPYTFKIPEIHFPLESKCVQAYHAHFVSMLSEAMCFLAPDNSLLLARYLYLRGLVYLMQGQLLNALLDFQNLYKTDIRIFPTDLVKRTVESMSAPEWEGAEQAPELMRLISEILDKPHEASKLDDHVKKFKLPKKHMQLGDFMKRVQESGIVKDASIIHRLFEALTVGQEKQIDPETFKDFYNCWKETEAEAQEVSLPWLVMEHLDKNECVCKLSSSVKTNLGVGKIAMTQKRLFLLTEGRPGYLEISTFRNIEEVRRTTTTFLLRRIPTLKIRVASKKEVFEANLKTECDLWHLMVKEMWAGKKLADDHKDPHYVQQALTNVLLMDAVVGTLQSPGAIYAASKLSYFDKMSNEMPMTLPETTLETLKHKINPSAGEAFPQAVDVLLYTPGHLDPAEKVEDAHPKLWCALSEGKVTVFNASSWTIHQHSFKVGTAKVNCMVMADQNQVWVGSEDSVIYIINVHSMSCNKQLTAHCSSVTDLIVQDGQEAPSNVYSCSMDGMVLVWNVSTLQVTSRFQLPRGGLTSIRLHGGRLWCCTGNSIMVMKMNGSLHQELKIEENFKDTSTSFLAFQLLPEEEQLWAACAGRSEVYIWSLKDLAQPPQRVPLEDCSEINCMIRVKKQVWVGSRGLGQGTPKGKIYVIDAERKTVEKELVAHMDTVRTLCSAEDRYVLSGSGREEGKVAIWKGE
Sequence of UniProt Q15283 (Q15283 whole entry, one chain of several): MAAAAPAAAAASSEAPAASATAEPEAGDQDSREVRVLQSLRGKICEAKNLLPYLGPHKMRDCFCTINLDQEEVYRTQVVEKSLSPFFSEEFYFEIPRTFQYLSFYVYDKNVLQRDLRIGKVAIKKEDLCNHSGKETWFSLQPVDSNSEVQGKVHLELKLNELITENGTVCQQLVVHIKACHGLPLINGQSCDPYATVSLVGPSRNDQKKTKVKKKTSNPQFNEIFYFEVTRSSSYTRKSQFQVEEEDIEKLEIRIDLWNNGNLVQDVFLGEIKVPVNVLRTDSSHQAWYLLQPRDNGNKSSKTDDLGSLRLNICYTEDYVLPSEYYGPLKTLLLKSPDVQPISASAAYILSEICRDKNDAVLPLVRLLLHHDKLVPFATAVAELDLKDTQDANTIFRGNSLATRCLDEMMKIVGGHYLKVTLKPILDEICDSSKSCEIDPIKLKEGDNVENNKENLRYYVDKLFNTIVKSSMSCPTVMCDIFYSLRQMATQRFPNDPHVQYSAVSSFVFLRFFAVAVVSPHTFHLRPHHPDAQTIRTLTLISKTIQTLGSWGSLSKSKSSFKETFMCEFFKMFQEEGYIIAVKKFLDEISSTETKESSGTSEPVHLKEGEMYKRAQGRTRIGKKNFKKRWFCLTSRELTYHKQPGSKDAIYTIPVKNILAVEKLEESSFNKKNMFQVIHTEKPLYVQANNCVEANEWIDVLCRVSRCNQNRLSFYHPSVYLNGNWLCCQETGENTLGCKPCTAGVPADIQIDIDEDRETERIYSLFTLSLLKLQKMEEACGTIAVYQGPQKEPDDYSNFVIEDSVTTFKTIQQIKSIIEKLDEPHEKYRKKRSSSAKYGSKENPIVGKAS
Sequence of UniProt P02792 (P02792 whole entry, one chain of several): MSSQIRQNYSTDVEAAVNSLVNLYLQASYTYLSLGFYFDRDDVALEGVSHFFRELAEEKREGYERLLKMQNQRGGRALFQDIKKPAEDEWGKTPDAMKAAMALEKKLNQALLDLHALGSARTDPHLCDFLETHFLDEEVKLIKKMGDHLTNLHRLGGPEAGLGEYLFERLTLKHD
Sequence of UniProt Q9NQ29 (Q9NQ29 whole entry, one chain of several): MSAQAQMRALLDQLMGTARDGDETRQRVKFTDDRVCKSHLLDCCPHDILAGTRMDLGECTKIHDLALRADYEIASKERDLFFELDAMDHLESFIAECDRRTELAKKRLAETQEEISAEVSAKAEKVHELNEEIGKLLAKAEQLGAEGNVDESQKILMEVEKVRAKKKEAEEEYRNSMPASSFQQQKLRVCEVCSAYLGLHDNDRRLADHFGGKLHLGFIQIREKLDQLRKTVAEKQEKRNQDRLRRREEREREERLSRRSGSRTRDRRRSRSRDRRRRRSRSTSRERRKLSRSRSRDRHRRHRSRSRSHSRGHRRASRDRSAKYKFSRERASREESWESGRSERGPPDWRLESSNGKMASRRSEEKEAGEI

Target	NP40-soluble protein abundance (concentration: 0.1mM)	NP40-soluble protein abundance (concentration: 0.5mM)	NP40-soluble protein abundance (concentration: 1mM)	NP40-soluble protein abundance (concentration: 2mM)	NP40-soluble protein abundance (concentration: 4mM)	NP40-soluble protein abundance (concentration: 6mM)	NP40-soluble protein abundance (concentration: 8mM)	NP40-soluble protein abundance (concentration: 10mM)
A0A0C4DFU2|P04179|P04179-4 (UniProt P04179)	0.85 ± 0.056	0.843 ± 0.071	0.851 ± 0.071	0.839 ± 0.043	0.814 ± 0.045	0.823 ± 0.052	0.734 ± 0.073	0.776 ± 0.07
A0A0U1RR32|A0A0U1RRH7|P04908|P0C0S8|P20671|Q6FI13|Q7L7L0|Q93077|Q96KK5|Q99878 (UniProt Q99878+Q7L7L0+Q6FI13+Q93077+P20671+P0C0S8+Q96KK5+P04908)	1.01 ± 0.11	0.7204 ± 0.0051	1.26 ± 0.37	1.24 ± 0.024	1.76 ± 0.48	1.92 ± 0.49	1.4 ± 0.53	2.39 ± 1.2
E9PF32|H0YAY3|A2RUS2|A2RUS2-2 (UniProt A2RUS2)	1.1 ± 0.17	1.13 ± 0.069	1.05 ± 0.038	1.1 ± 0.19	1.1 ± 0.12	1.1 ± 0.011	1 ± 0.14	1.01 ± 0.11
B8ZZ10|Q9NQ29|Q9NQ29-2|Q9NQ29-3 (UniProt Q9NQ29)	1.26 ± 0.045	1.75 ± 0.11	1.91 ± 0.18	1.95 ± 0.12	1.98 ± 0.12	2.09 ± 0.14	2.21 ± 0.28	2.22 ± 0.28
G3XAN4|Q15629|Q15629-2 (UniProt Q15629)	0.776 ± 0.028	0.785 ± 0.098	0.911 ± 0.14	0.819 ± 0.16	0.8 ± 0.15	0.783 ± 0.23	0.898 ± 0.19	0.905 ± 0.16
A0A087WT99|Q9H0W9|Q9H0W9-2|E9PPB5|E9PQS1 (UniProt Q9H0W9)	0.993 ± 0.094	0.942 ± 0.069	0.925 ± 0.048	0.899 ± 0.068	0.872 ± 0.058	0.897 ± 0.087	0.901 ± 0.11	0.848 ± 0.053
E9PCH4|Q8TEU7|Q8TEU7-4 (UniProt Q8TEU7+E9PCH4)	0.967 ± 0.021	0.9825 ± 0.0063	0.968 ± 0.023	0.96 ± 0.02	0.981 ± 0.016	0.969 ± 0.038	1.0058 ± 0.00029	0.9592 ± 0.0034
A0A087X1B9|P02792 (UniProt P02792)	1.09 ± 0.16	1.03 ± 0.21	1.44 ± 0.11	1.55 ± 0.054	1.64 ± 0.14	1.465 ± 0.0048	1.43 ± 0.17	1.68 ± 0.12
A0A087X1E4|P53365|P53365-3 (UniProt P53365)	0.956 ± 0.05	0.853 ± 0.057	0.972 ± 0.052	0.963 ± 0.08	0.913 ± 0.088	0.906 ± 0.1	0.861 ± 0.14	0.889 ± 0.068
B0YIW6|P48444 (UniProt P48444)	1.06 ± 0.053	1.08 ± 0.078	1.02 ± 0.066	1.01 ± 0.11	1.02 ± 0.1	1.01 ± 0.083	0.975 ± 0.059	0.933 ± 0.067
C9J050|C9JEJ2|P49585 (UniProt P49585)	1.01 ± 0.094	0.986 ± 0.078	0.953 ± 0.074	0.945 ± 0.077	0.992 ± 0.073	0.942 ± 0.058	0.942 ± 0.079	0.936 ± 0.054
A0A087WUL0|Q3LXA3 (UniProt Q3LXA3)	0.988 ± 0.11	0.963 ± 0.11	0.978 ± 0.14	0.928 ± 0.12	0.948 ± 0.11	0.96 ± 0.16	0.96 ± 0.1	0.951 ± 0.097
A0A0A0MSJ9|Q15283|Q15283-2 (UniProt Q15283)	1.05 ± 0.057	1.07 ± 0.065	0.985 ± 0.018	0.998 ± 0.04	1.01 ± 0.054	0.967 ± 0.048	0.94 ± 0.067	0.927 ± 0.13
A0A087WSW9|A0A087WSY9|E9PIR7|F8W809|Q16881|Q16881-2|Q16881-3|Q16881-4|Q16881-5|Q16881-6 (UniProt Q16881)	0.99 ± 0.03	1.01 ± 0.041	0.918 ± 0.026	0.928 ± 0.049	0.88 ± 0.037	0.9 ± 0.041	0.847 ± 0.022	0.854 ± 0.059
H0YKX3|Q15004 (UniProt Q15004)	1.03 ± 0.086	1.04 ± 0.062	1.07 ± 0.081	1.04 ± 0.12	0.957 ± 0.13	0.982 ± 0.15	1.19 ± 0.031	1.09 ± 0.039
MYO1G (UniProt B0I1T2)	1.12 ± 0.027	1.47 ± 0.26	1.95 ± 0.34	2.5 ± 0.51	2.75 ± 0.45	2.67 ± 0.49	2.58 ± 0.3	2.35 ± 0.31
C9J5X1|P08069 (UniProt P08069)	1.04 ± 0.13	1.04 ± 0.13	1.15 ± 0.11	0.987 ± 0.07	1 ± 0.086	1.05 ± 0.1	1.07 ± 0.14	1.04 ± 0.2
A8MQ02|J3KN01|P55196|P55196-3|P55196-5 (UniProt P55196)	1.15 ± 0.16	0.987 ± 0.079	1 ± 0.038	1.05 ± 0.14	1.18 ± 0.34	1.18 ± 0.21	1.16 ± 0.14	1.13 ± 0.078
E9PP50|P23528 (UniProt P23528)	0.893 ± 0.054	0.906 ± 0.066	0.894 ± 0.066	0.823 ± 0.076	0.819 ± 0.068	0.839 ± 0.078	0.84 ± 0.066	0.821 ± 0.081
G3V5T0|O43708 (UniProt O43708)	0.95 ± 0.046	0.961 ± 0.087	0.879 ± 0.058	0.867 ± 0.063	0.848 ± 0.068	0.854 ± 0.076	0.819 ± 0.096	0.815 ± 0.091
F5GY05 (UniProt Q96EK7)	1.06 ± 0.034	1 ± 0.11	1.01 ± 0.036	1.06 ± 0.083	1 ± 0.047	0.99 ± 0.042	1.05 ± 0.083	1.05 ± 0.13
UniProt A5PLN9|A5PLN9-2|A5PLN9-4|A5PLN9-5	1.02 ± 0.078	1.04 ± 0.052	0.99 ± 0.041	0.954 ± 0.05	0.969 ± 0.073	0.951 ± 0.041	0.965 ± 0.014	0.904 ± 0.014
D6RIH7|Q9UM22 (UniProt Q9UM22)	0.918 ± 0.11	0.931 ± 0.14	0.91 ± 0.12	0.896 ± 0.13	0.902 ± 0.12	0.908 ± 0.13	0.88 ± 0.085	0.889 ± 0.11
A0A087WZV8|A0A0G2JN66 (UniProt P01850)	1.02 ± 0.032	1.04 ± 0.034	1.002 ± 0.0081	1.01 ± 0.042	1.01 ± 0.036	0.98 ± 0.023	0.977 ± 0.04	0.976 ± 0.046
